Consider 4 compounds from PubChem BioAssay.

Calls of active or inactive are those of the source.

The test system of experiment [1] is Human papillomavirus type 1a protein E7 (residues 44-93). The experiment in a line: small molecules binding HPV E7 44-93 – biochemical, small-molecule microarray, residues 44-93, 635 nm fluorescence, primary screen (AID 1108).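 Further: E7 fragment applied at 1 µg/mL in TBST for 1 h at 4 C; score combines spot fluorescence with its signal to noise ratio.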 The note with it: fluorescence 635 nm, higher = more signal.
Experiment [2] in a line: hepatitis C replication reporter changes, two-sided – Huh7 cells, luciferase reporter, HCV replication inhibitor project, primary screen (AID 1109).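 Further: huh7 hepatoma cells harbouring a luciferase neomycin HCV replicon reporter; luciferase luminescence as measure of HCV replicon replication; test concentration not given here.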 The conditions noted are these: Huh7 HCV replicon luciferase reporter, 48 h; higher = more signal. A general note: In a reporter assay the amount or activity of a reporter protein is the signal.
Experiment [3] concerns the target Left-right determination factor 2 (Homo sapiens) (UniProt O00292). The experiment in a line: small molecules binding LEFTY2 protein – biochemical, small-molecule microarray, 635 nm fluorescence scan, primary screen (AID 1110). The note with it: higher = more signal.
Experiment [4] deals with Calmodulin-1 (Homo sapiens) (UniProt P0DP23). The experiment in a line: small molecules binding calmodulin-1 with EGTA – biochemical, small-molecule microarray, Cy5-labelled CALM1, profiling panel (AID 1111).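 Further: labelled calmodulin applied in Tris saline Tween buffer holding calcium plus EGTA and DTT.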 The note with it: Cy5-CALM1 binding fluorescence, higher = more signal.
Experiment [5] has the same target. The experiment is described as follows: small molecules binding Ca-loaded calmodulin-1 – biochemical, small-molecule microarray, Cy5-labelled CALM1, plus calcium, artefact control for SMM control-protein annotation, profiling panel (AID 1112).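 Further: score merges spot fluorescence with signal to noise from triplicate slides.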 The conditions noted are these: Cy5-CALM1 binding fluorescence, higher = more signal.
A short description of experiment [6]: probe aWnt5a binding to arrayed compounds – biochemical, biotinylated probe, 635/667 nm fluorescence, primary screen (AID 1113).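 Further: score merges 667 nm fluorescence intensity with signal-to-noise per printed feature.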 The conditions noted are these: small-molecule microarray, higher = more signal.
Experiment [7] is described as follows: probe aShh binding to arrayed compounds – biochemical, biotinylated probe, 635/667 nm fluorescence, primary screen (AID 1114).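 Further: probe is biotin-labelled aShh protein from a stem cell growth factor screen; measures binding of labelled protein to compounds printed on the slide; score merges feature fluorescence at 667 nm with signal-to-noise.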 The note with it: small-molecule microarray, higher = more signal.
Experiment [8] can be described thus: probe aNog binding to arrayed compounds – biochemical, biotinylated probe, 635/667 nm fluorescence, primary screen (AID 1115).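 Further: probe is biotinylated aNog protein used at 0.15 µg/mL for 1 h at 4 C; z-score combines 667 nm fluorescence of each spot with its signal to noise.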 The note with it: small-molecule microarray, higher = more signal.
Experiment [9] deals with Torsin-1A-interacting protein 1 (Homo sapiens) (UniProt Q5JTV8). The experiment in a line: compound microarray binding of lysate hLAP1 – cell lysate, small-molecule microarray, COS7 lysate, 635/667 nm fluorescence, primary screen (AID 1116). The conditions noted are these: 635 nm fluorescence, higher = more signal.
Experiment [10] deals with Alpha-bungarotoxin (Bungarus multicinctus) (UniProt P60615). The experiment is described as follows: compounds binding labelled alpha-BTX control protein – biochemical, small-molecule microarray, Alexa647 label, 635/667 nm fluorescence, artefact control for SMM control protein annotation, profiling panel (AID 1117). The conditions noted are these: alpha-BTX-A647 binding fluorescence, higher = more signal.

In another experiment the target is Albumin (Bos taurus) (UniProt P02769). The experiment is described as follows: compounds binding labelled BSA control protein – biochemical, small-molecule microarray, Alexa647 label, 635/667 nm fluorescence, artefact control for SMM control protein annotation, profiling panel (AID 1118).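 Further: score merges 667 nm emission intensity and signal-to-noise per printed compound spot.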 The conditions noted are these: BSA-A647 binding, fluorescence 635 nm, higher = more signal.

The nature of experiment [11]: probe aXIP binding to arrayed compounds – biochemical, NeuroSMM set, 635/667 nm fluorescence, primary screen (AID 1119).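 Further: probe is the protein aXip251-270 applied at 1 µg/mL to compound-printed slides; binding of probe to printed compounds measured as 667 nm fluorescence plus signal to noise.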 The conditions noted are these: small-molecule microarray, higher = more signal, called active from +8 up or from −8 down.
Experiment [12] can be described thus: probe aNOTCH3 binding on compound microarray – biochemical, small-molecule microarray, 635/667 nm fluorescence, primary screen (AID 1120).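 Further: probe is a biotin-tagged antibody raised against NOTCH3 rather than NOTCH3 protein; score merges spot fluorescence near 667 nm with spot signal to noise.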 The note with it: higher = more signal.
Experiment [13] in a line: probe aNOTCH2 binding on compound microarray – biochemical, small-molecule microarray, 635/667 nm fluorescence, primary screen (AID 1121).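 Further: score merges feature fluorescence read at 667 nm with its signal to noise.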 The note with it: higher = more signal.
Experiment [14] has as its target Carbonic anhydrase 2 (Homo sapiens) (UniProt P00918). The experiment is described as follows: compounds binding carbonic anhydrase 2 – biochemical, small-molecule microarray, Alexa647-labelled CAII, profiling panel (AID 1122). The note with it: CAII-A647 binding fluorescence, higher = more signal.
A short description of experiment [15]: COS7 lysate on small-molecule microarray, probe aHis, 635 nm (AID 1123).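 Further: z-score combines 667nm fluorescence intensity with signal-to-noise per printed compound spot.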 The note with it: COS7 cell lysate, fluorescence, higher = more signal.
A short description of experiment [16]: probe aLAP1 signal on lysate-treated microarray – cell lysate, small-molecule microarray, COS7 lysate, primary screen (AID 1124).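 Further: lysate comes from COS7 cells expressing LAP1 and is applied at 0.3 µg/mL; score merges spot fluorescence near 667 nm with signal-to-noise over triplicate slides.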 The note with it: probe aLAP1, fluorescence, higher = more signal.
Another experiment relates to Sam68 (KHDRBS1). The experiment in a line: compounds binding KHDRBS1 protein – biochemical, small-molecule microarray, 635 nm fluorescence, primary screen (AID 1125).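 Further: score merges 667 nm channel intensity with signal to noise over triplicate slides.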 The note with it: higher = more signal.
For experiment [17], the system named is Chordin-like protein 2 (CHRDL2). The experiment in a line: compounds binding chordin-like 2 – biochemical, small-molecule microarray, 635 nm fluorescence, primary screen (AID 1126).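 Further: printed compound slides probed with Chrdl2 protein at 4 µg/mL for 1 h at 4 C; score merges 667 nm emission intensity with signal to noise over three replicate slides.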 The note with it: fluorescence 635 nm, higher = more signal.
The target in experiment [18] is Concanavalin-A (Canavalia ensiformis) (UniProt P02866). The experiment in a line: compounds binding concanavalin A lectin – biochemical, small-molecule microarray, Alexa647 label, 635 nm, artefact control for SMM control protein annotation, primary screen (AID 1127).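 Further: z combines 667 nm emission intensity with signal-to-noise across three replicate slides.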 The note with it: ConA-A647 binding fluorescence, higher = more signal.
Concanavalin-A (Canavalia ensiformis), sequence (P02866 whole entry, looked up): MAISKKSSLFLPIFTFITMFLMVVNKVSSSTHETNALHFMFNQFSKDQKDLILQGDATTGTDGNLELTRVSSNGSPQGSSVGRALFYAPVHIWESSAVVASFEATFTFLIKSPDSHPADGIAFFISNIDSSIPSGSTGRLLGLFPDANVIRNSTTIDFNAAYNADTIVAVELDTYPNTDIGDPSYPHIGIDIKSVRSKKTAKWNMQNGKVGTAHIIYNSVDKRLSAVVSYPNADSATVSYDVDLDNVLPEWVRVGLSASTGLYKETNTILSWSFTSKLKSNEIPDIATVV

Torsin-1A-interacting protein 1 (Homo sapiens), sequence (Q5JTV8 whole entry, looked up): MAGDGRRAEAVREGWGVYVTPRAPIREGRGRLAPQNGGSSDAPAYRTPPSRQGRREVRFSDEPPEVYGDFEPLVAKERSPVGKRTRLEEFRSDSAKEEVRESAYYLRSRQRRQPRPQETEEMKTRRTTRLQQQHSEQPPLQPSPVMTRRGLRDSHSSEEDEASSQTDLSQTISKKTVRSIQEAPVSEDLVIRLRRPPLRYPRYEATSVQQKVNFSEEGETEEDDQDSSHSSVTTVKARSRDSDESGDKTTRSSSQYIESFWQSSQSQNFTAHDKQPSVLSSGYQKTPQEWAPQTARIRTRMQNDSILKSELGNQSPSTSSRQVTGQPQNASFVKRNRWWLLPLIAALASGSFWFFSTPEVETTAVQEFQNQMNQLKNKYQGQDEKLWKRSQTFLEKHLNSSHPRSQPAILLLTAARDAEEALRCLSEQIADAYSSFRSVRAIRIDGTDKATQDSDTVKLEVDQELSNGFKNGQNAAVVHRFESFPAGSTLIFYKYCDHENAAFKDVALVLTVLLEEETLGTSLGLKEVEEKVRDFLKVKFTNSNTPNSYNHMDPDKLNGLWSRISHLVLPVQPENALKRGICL
Left-right determination factor 2 (Homo sapiens), sequence (O00292 whole entry, looked up): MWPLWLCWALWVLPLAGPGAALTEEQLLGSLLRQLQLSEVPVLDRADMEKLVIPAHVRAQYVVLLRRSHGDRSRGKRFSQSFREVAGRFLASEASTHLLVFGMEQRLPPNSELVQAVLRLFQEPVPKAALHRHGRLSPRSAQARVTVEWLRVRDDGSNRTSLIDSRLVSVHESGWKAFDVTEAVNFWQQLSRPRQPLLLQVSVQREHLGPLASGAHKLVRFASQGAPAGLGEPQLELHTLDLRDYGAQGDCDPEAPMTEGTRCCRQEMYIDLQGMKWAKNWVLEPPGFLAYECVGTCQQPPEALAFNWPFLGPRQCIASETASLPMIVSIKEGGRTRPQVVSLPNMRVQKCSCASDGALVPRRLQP
Alpha-bungarotoxin (Bungarus multicinctus), sequence (P60615 whole entry, looked up): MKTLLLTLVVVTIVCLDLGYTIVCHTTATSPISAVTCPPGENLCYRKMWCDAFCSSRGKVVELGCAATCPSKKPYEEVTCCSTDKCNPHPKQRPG
Albumin (Bos taurus), sequence (P02769 whole entry, looked up): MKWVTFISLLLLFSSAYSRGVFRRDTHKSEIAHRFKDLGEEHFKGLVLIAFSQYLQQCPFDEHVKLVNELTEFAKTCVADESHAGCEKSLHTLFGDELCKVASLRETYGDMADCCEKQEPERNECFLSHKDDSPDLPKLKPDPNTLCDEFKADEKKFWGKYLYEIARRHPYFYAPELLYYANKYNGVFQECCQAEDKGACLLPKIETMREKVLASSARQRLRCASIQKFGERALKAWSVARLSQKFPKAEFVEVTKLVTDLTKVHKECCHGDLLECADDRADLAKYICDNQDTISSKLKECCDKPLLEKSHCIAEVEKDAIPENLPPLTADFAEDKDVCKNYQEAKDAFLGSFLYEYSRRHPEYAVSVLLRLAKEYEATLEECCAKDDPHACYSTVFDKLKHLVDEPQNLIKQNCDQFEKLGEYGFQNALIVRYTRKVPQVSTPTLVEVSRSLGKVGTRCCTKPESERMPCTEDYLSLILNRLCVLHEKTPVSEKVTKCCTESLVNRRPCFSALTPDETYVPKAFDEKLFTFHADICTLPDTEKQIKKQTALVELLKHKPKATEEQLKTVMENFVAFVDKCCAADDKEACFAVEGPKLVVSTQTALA

For `CC[C@H](C)C(=O)O[C@H]1CC[C@]2(C)C3=C(CCC2C1(C)C)[C@]1(C)CC[C@H]([C@H](C)CCCC(C)C)[C@@]1(C)CC3` (stereo not given in full), the composite z-score in [1] is 0.758; in [3] it was 0.405; in experiment [4] it was -0.367; in experiment [5], -0.468; in experiment [6] it was -0.0462; in experiment [7] it was -0.0769. In addition, the composite z-score was -0.31 in [8]; 0.14 in experiment [9]; 0.332 in [10]; -0.0017 in the experiment with Albumin (Bos taurus); -0.0947 in experiment [12]; -0.146 in experiment [13]. Further, the composite z-score was -0.0247 in [14]; 0.627 in [15]; -0.329 in experiment [16]; 0.329 with Sam68 (KHDRBS1); 0.367 in experiment [17]; 0.515 in experiment [18]. Moreover, the z-score in [2] is -0.492. Also, the composite Z-score in experiment [11] is -0.014 (inactive).

Regarding `CCOC(=O)C1=CC[C@@H](c2ccccc2)N(S(=O)(=O)C[Si](C)(C)C)[C@H]1c1ccccc1`, the composite z-score in experiment [1] is 1.38; in [3], 0.618; in experiment [4] it was 1.36; in experiment [5] it was 0.391; in experiment [6], 0.105; in [7], -0.2. Moreover, the composite z-score in [8] was 0.509; in experiment [9] it was 1.02; in experiment [10], 1.02; in the experiment with Albumin (Bos taurus), 0.873; in experiment [12] it was 0.138; in experiment [13], -0.0079. In addition, the composite z-score in experiment [14] is 0.605; in [15], 1.27; in [16], -0.203; in the experiment with Sam68 (KHDRBS1) it was 1.34; in experiment [17], 0.302; in experiment [18], 1.02. Besides, the z-score in experiment [2] was -0.61. The composite Z-score in [11] was -0.17 (inactive).

With `COc1ccc(CCNC(=O)[C@@]2(Sc3ccc(C)cc3)CC(=O)N(C(C)C)[C@@H]2c2ccc(CO)cc2)cc1`, the composite z-score is 0.889 in experiment [1]; -2.73 in experiment [3]; 0.359 in experiment [4]; -0.242 in experiment [5]; -0.28 in experiment [6]; 0.0121 in experiment [7]. For the same compound, the composite z-score is -0.209 in [8]; -1.16 in experiment [9]; -0.563 in [10]; 0.566 with Albumin (Bos taurus); -0.39 in experiment [12]; -0.124 in [13]. The composite z-score is 0.7 in experiment [14]; 0.239 in [15]; 0.0112 in experiment [16]; -0.346 in the experiment with Sam68 (KHDRBS1); -2.15 in experiment [17]; -0.277 in experiment [18]. Also, in [2], the z-score is -0.887. Also, the composite Z-score in experiment [11] is 0.397 (inactive).

As for `COc1ccccc1CN1C(=O)c2ccccc2[C@](Cc2ccccc2I)(C(=O)NCCCN(C)C)[C@@H]1c1ccc(CO)cc1`, the composite z-score in experiment [1] is 1.35; in experiment [3], -0.371; in [4], -0.167; in experiment [5], -0.272; in experiment [6], 0.134; in experiment [7], 0.215. Also, the composite z-score was 1.44 in [8]; 0.549 in [9]; 0.812 in experiment [10]; 0.0893 with Albumin (Bos taurus); -0.243 in experiment [12]; -0.181 in experiment [13]. Further, the composite z-score worked out at 0.475 in [14]; 1.86 in experiment [15]; 2.08 in experiment [16]; 1.3 with Sam68 (KHDRBS1); 0.176 in experiment [17]; 1.11 in experiment [18]. Moreover, in [2], the z-score was -3.5. Also, the composite Z-score in experiment [11] was -0.105 (inactive).
